Bioassay records as filed in PubChem.
VDR inh: Inhibitors of the vitamin D receptor (VDR): qHTS; VDR-SRC2-3 peptide fluorescence polarization, 2 h; Potency, µM, without a hit: max response, negative = inhibition, usual class: inhibitors; Vitamin D3 receptor (Homo sapiens), P11473; 0.93% of 400,000 active; note: potency is the fitted concentration of half-maximal effect; % is set by controls: 0 for no effect and ±100 for the full control effect
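Fluorescence polarization assay measuring small-molecule disruption of VDR binding to the coregulator peptide SRC2-3. Compounds were pin-transferred (23 nl) into the reagent mix and incubated 2 h at room temperature before reading.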
TSHR antag: Antagonists of the Thyroid Stimulating Hormone Receptor: HTS campaign; Thyrotropin receptor (Homo sapiens), P16473; TSHR-expressing cells, TSH-stimulated cAMP HTRF, 2 h; hits give low values; activity change, negative = inhibition, % at 11.5 µM; 0.2% of 330,000 active; AID 504810, 2011;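 active = activity change below a set negative limit, meaning inhibition stronger than a set level, cut at about -70% in these data; inconclusive = activity change between two set negative limits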; note: % is set by controls: 0 for no effect and ±100 for the full control effect
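Competitive HTRF cAMP read-out (cryptate anti-cAMP antibody, cAMP-d2; 30 min, room temperature) in freshly harvested TSHR cells. Compounds added before TSH at EC80 (4nM final), followed by 2 hours' incubation at 37 deg C.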
Vif-APOBEC3F blk: qHTS for Inhibitors of Vif-A3F Interactions: qHTS | HeLa A3F-eYFP + Vif (tagged APOBEC3F with the HIV-1 protein that degrades it), YFP fluorescence increase | Potency, µM (series often up to 46.1 µM), inactives show top-dose activity, negative = active | 0.2% of 390,000 active | AID 602313, 2012; note: potency is the fitted concentration of half-maximal effect; % of control where 0% means no effect; nearly all actives have a fitted effect of over 65% in size
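HeLa cells stably expressing A3F-eYFP plus Vif, plated and incubated overnight at 37 deg C, then exposed to compounds overnight at 37 deg C. Blocked degradation read as raised yellow fluorescence (Ex 488/Em 500-530).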
Vif-APOBEC3G blk: qHTS for Inhibitors of Vif-A3G Interactions: qHTS | 0.076% of 410,000 active | DNA dC->dU-editing enzyme APOBEC-3G (Homo sapiens), Q9HC16 | Potency, µM (doses to about 46.1 µM), for inactives: at the highest dose activity, negative = active, usual class: inhibitors | AID 602310, 2012 | HeLa A3G-eYFP + Vif (tagged APOBEC3G with the HIV-1 protein that degrades it), YFP fluorescence, overnight; note: potency is the fitted concentration of half-maximal effect; % is set by controls: 0 for no effect and ±100 for the full control effect; nearly all actives have a fitted effect of over 60% in size
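Read-out is eYFP fluorescence (Ex 488/Em 500-530) from Vif-expressing HeLa A3G-eYFP cells; more signal means A3G escaped Vif-mediated degradation. Cells plated overnight, compound pinned in, incubated overnight at 37 deg C.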
PLK1 PBD inh: qHTS for Inhibitors of PLK1-PDB (polo-like kinase 1 - polo-box domain): Primary Screen. Serine/threonine-protein kinase PLK1 (Homo sapiens), P53350. Plk1 PBD binding of FITC phosphopeptide, fluorescence polarization. 2.8% of 360,000 active. Potency, µM, inactives show max response, negative = inhibition, usual class: inhibitors; note: potency is the fitted concentration of half-maximal effect; series mostly up to about 57 µM; % is set by controls: 0 for no effect and ±100 for the full control effect; nearly all actives have a fitted effect of over 65% in size
Target sequence (P53350 whole entry, looked up, the tested form may be a part): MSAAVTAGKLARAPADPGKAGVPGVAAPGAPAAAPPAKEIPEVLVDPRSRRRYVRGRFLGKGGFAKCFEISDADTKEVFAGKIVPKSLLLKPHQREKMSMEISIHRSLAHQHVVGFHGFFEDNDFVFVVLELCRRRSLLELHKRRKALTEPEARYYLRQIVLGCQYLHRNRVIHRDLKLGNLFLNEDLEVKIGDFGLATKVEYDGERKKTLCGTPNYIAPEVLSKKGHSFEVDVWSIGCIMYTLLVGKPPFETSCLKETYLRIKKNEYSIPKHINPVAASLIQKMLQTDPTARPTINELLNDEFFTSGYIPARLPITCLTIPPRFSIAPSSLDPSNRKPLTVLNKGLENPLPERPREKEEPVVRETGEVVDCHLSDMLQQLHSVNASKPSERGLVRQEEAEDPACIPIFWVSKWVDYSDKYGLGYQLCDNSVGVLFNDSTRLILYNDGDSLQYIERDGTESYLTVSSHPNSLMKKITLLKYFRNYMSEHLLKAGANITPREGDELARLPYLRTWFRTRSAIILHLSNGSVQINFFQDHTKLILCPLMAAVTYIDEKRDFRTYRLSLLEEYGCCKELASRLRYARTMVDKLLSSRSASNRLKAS
Active calls of the source: *; ? = inconclusive; · = not tested or not shown. Shown are actives, neighbours in structure and some others; about 3.1% of the full set was active somewhere. Unless noted, calls come from the whole dose curve; as a rule, active = well fitted curve in the direction sought with a large enough effect; inconclusive = small, poorly fitted or top-dose-only effect, or another doubt; inactive = no such curve, though single readings can be large; an effect the other way counts as inactive or inconclusive.

SMILES | VDR inh | TSHR antag | Vif-APOBEC3F blk | Vif-APOBEC3G blk | PLK1 PBD inh
CCOC(=O)c1cc(C(=O)Nc2sc3c(c2C#N)CCCC3)nn1C | ? | -44 | -6% | 2% | 21µM*
Cc1ccccc1NCC(=O)N=Nc1c(O)[nH]c2ccc([N+](=O)[O-])cc12 | -4% | -9 | ? | 5µM* | -16%
CC1(C)CC(=O)C=C(OC(=O)c2ccc(Cl)cc2)C1 | 16% | -7 | 2% | -1% | 12µM*
Cc1[nH]c2ccccc2c1C(=O)C(C)Sc1nc2ccccc2c(=O)n1Cc1cccnc1 (stereo not given) | · | · | · | 0% | ·
Cc1cc(C)c(NC(=O)CCCCCNC2CCCCC2)c(C)c1 | -30% | 18 | 2% | -11% | 27µM*
CCCCCCCc1nc2nc(C)c(Br)c(=O)n2[nH]1 | -7% | -4 | 0% | -1% | 27µM*
N#Cc1cccc(-c2csc(N3CCC(C(N)=O)CC3)n2)c1 | · | -9 | · | · | ·
COc1cc2oc(=O)c(CC(=O)NCCc3ccccc3)c(C)c2cc1Cl | -1% | · | -5% | -6% | ·
CC1=C(SCc2ccccc2)C(=O)c2ccccc2C1=O | 14µM* | · | ? | ? | 4.7µM*
COc1ccc(-n2c(CCC(=O)O)ccc2-c2ccccc2)c(OC)c1 | 7% | · | · | · | ·
S=C(Nc1ccccc1)Nn1cnnc1 | -17% | -5 | -17% | 2% | 19µM*
CCOc1ccc(C2N(c3cc(C)on3)C(=O)C3CCCN32)cc1OC (stereo not given) | -27% | -4 | 1% | -1% | 27µM*
C[n+]1ccc(/C=C/c2cc[n+](C)c3ccccc23)c2ccccc21 | · | · | · | 13µM* | ·
O=C(NCc1ccco1)c1cc([N+](=O)[O-])ccc1N1CCCCC1 | ? | 15 | 4% | -2% | 24µM*
Cc1ccc(N2C(=O)C3C4C=CC(CNC(=S)N5CCN(c6cccc(C)c6)C(C)C5)(O4)C3C2=O)cc1 (stereo not given) | ? | -4 | -3% | 0% | -13%
CC(C)CC(=O)NC(NC(=S)Nc1ccccc1)C(Cl)(Cl)Cl (stereo not given) | ? | -10 | 1% | -1% | 30µM*
CC1=C(C(N)=O)C(c2ccncc2)n2nc(-c3ccccc3Cl)nc2N1 (stereo not given) | 9% | -3 | 1% | 0% | 30µM*
Cc1ccc(NC2=CC(=O)c3sc(C)nc3C2=O)cc1 | -14% | · | · | · | ·
Cc1ccc(CN(C(=O)COc2ccc(Br)cc2)C2CCS(=O)(=O)C2)o1 (stereo not given) | ? | -7 | -11% | 1% | 12µM*
O=C(NCCc1ccc(Cl)cc1)c1ccc(CSCc2ccccc2Cl)o1 | 3% | · | 8% | 5% | ·
Cc1ccc(S(=O)(=O)NCCCNS(C)(=O)=O)cc1 | 11% | 2 | 0% | 4% | -2%
CN(Cc1ccccc1)C(=S)NC(=O)C1CCCCC1 | 5% | 7 | -22% | -3% | -2%
CCCC[C@H](NC(C)=O)C(=O)N[C@H]1CC(=O)NCCCC[C@@H](C(N)=O)NC(=O)[C@H](Cc2c[nH]c3ccccc23)NC(=O)[C@H](CCCN=C(N)N)NC(=O)[C@@H](Cc2ccccc2)NC(=O)[C@H](Cc2cnc[nH]2)NC1=O | 4% | · | · | · | ·
O=C1N/C(=C/c2cccn2-c2ccc(F)cc2)C(=O)N1Cc1ccccc1 | -9% | 6 | -8% | -8% | -3%
CCOc1ccc(CCNC(=O)Cn2c(-c3cccs3)cc3ccccc32)cc1 | 3% | · | -4% | 1% | ·
SMILES | VDR inh | TSHR antag | Vif-APOBEC3F blk | Vif-APOBEC3G blk | PLK1 PBD inh
COc1ccc(C(=O)c2sc(NC(C)C)nc2N)cc1OC | -3% | -3 | -25% | -6% | -3%
CSCC[C@H](NC(=O)CNC(=O)CNC(=O)[C@H](CO)NC(=O)[C@H](CCCNC(=N)N)NC(=O)[C@H](CO)NC(=O)[C@H](CC(C)C)NC(=O)[C@H](CC(C)C)NC(=O)CNC(=O)[C@H](C)NC(=O)[C@H](CC(C)C)NC(=O)[C@H](CCCNC(=N)N)NC(=O)[C@H](Cc1cnc[nH]1)NC(=O)[C@@H](NC(=O)[C@@H](N)C(C)C)[C@@H](C)O)C(=O)N[C@H](C(=O)N[C@@H](CCCCN)C(=O)N[C@@H](CO)C(=O)N[C@@H](CC(N)=O)C(=O)N[C@@H](Cc1ccccc1)C(=O)N[C@H](C(=O)N1CCC[C@H]1C(=O)N[C@H](C(=O)N[C@@H](CC(N)=O)C(=O)N[C@H](C(=O)NCC(=O)N[C@@H](CO)C(=O)N[C@@H](CCCCN)C(=O)N[C@@H](C)C(=O)N[C@@H](Cc1ccccc1)C(N)=O)C(C)C)[C@@H](C)O)C(C)C)C(C)C | 4% | · | · | · | ·
N=C1/C(=C/c2ccc(OCc3ccccc3F)cc2)C(=O)N=C2SC(CC(=O)N3CCOCC3)=NN12 | -14% | -4 | -5% | 1% | 38µM*
COc1ccccc1NC(=O)CC(=O)Nc1ccccc1OC | 6% | -7 | 0% | -1% | -4%
Nc1cc(S(=O)(=O)Nc2ccccc2Cl)ccc1N1CCOCC1 | -20% | 5 | 3% | 5% | 1%
CC(=O)c1ccc(NC(=O)CCc2c(C)nn(-c3ccc(N4CCOCC4)nn3)c2C)cc1 | ? | 3 | 6% | 0% | 21µM*
CC(C)NC(=O)COC(=O)CNC(=O)C1CCCCC1 | -8% | · | · | 2% | ·
CN(CCC(=O)c1ccccc1)CCC(=O)c1ccccc1 | -12% | 18 | 0% | 3% | 27µM*
Cc1ccc(NCc2ccccc2O)cc1 | -6% | -3 | -4% | 4% | 3%
COC(=O)c1c(NC(=O)Cc2ccccc2)sc2c1C(C(=O)OC)CC2 (stereo not given) | 14% | 12 | 4% | -5% | 17µM*
COCCNC(=O)C(=O)NNS(=O)(=O)c1ccc2ccccc2c1 | ? | 2 | 0% | -3% | 19µM*
COc1ccc(Cc2n[nH]c(=S)n(N)c2=O)cc1 | 8% | -4 | 4% | 1% | -20%
Cc1ccc(N2C(=O)CC(Sc3ncn[nH]3)C2=O)cc1C (stereo not given) | -1% | 8 | -6% | 1% | 30µM*
COc1ccccc1NC(=O)c1ccc(NC(=O)COC(=O)C2(C)CC2(Cl)Cl)cc1 (stereo not given) | -14% | 18 | 12% | 0% | 21µM*
CCOc1cc(CNC(=O)Cn2c(=O)c3cccn3c3ccc(F)cc32)cc(OCC)c1OCC | -2% | · | -2% | 1% | ·
Cn1cc([N+](=O)[O-])c(C(=O)Nc2cc(Oc3ccccc3)cc([N+](=O)[O-])c2)n1 | -10% | -26 | -25% | -18% | -15%
Cn1cnc2c(ncn2[C@@H]2O[C@H](CO)[C@@H](O)[C@H]2O)c1=N | -1% | · | · | · | ·
Fc1ccc(Nc2nc(-c3ccoc3)nc3ccccc23)cc1 | 16µM* | · | · | · | ·
CCCC(=O)Nc1ccc(OC[C@@H](O)CNC(C)C)c(C(C)=O)c1 | 6% | · | · | · | ·
CC(=O)Nc1ccc(S(=O)(=O)Oc2cccc(/C=C3\SC(N)=NC3=O)c2)cc1 | 35µM* | 6 | -7% | 0% | 4.2µM*
C=CC[C@@H]1[C@H](O)CC[C@@]2(C)[C@H]1CC[C@@H]1[C@@H]2CC[C@]2(C)C([C@H](C)CCCC(C)C)CC[C@@H]12 (stereo not given in full) | 0% | · | · | · | ·
C=CC#CC1(O)CC(C)[N+](C)(C)CC1C (stereo not given) | -24% | 7 | -3% | -1% | 21µM*
